Source: paper PMC10954555

Tests used:
[1] = molecular target: Large ribosomal subunit protein uL5 (UniProt P62913); experiment: cross-linking mass spectrometry; other
[2] = molecular target: Actin, cytoplasmic 2 (UniProt P63261); experiment: other; cross-linking mass spectrometry; other
[3] = molecular target: Bromodomain-containing protein 3 (UniProt Q15059); experiment: other; cross-linking mass spectrometry; other
[4] = molecular target: DNA-directed RNA polymerase II subunit RPB3 (UniProt P19387); experiment: other; cross-linking mass spectrometry; other
[5] = molecular target: DNA-directed RNA polymerase II subunit RPB1 (UniProt P24928); experiment: other; affinity purification or IP with mass spectrometry; other
[6] = molecular target: High mobility group nucleosome-binding domain-containing protein 3 (UniProt Q15651); experiment: other; cross-linking mass spectrometry; other
[7] = molecular target: Large ribosomal subunit protein eL34 (UniProt P49207); experiment: other; cross-linking mass spectrometry; other
[8] = molecular target: Large ribosomal subunit protein eL8 (UniProt P62424); experiment: other; cross-linking mass spectrometry; other
[9] = molecular target: Large ribosomal subunit protein uL2 (UniProt P62917); experiment: other; cross-linking mass spectrometry; other
[10] = molecular target: Large ribosomal subunit protein eL6 (UniProt Q02878); experiment: other; cross-linking mass spectrometry; other
[11] = molecular target: RNA polymerase II-associated factor 1 homolog (UniProt Q8N7H5); experiment: other; cross-linking mass spectrometry; other
[12] = molecular target: RNA-binding protein 8A (UniProt Q9Y5S9); experiment: other; cross-linking mass spectrometry; other
[13] = molecular target: Replication factor C subunit 5 (UniProt P40937); experiment: other; cross-linking mass spectrometry; other
[14] = molecular target: Retinoblastoma-binding protein 5 (UniProt Q15291); experiment: other; cross-linking mass spectrometry; other
[15] = molecular target: Small ribosomal subunit protein eS6 (UniProt P62753); experiment: other; cross-linking mass spectrometry; other
[16] = molecular target: Small ribosomal subunit protein uS14 (UniProt P62273); experiment: other; cross-linking mass spectrometry; other
[17] = molecular target: Small ribosomal subunit protein uS7 (UniProt P46782); experiment: other; cross-linking mass spectrometry; other
[18] = molecular target: Ubiquitin-ribosomal protein eS31 fusion protein (UniProt P62979); experiment: other; cross-linking mass spectrometry; other
[19] = molecular target: DNA-directed RNA polymerase II subunit RPB9 (UniProt P36954); experiment: other; affinity purification or IP with mass spectrometry; other
[20] = molecular target: DNA-directed RNA polymerase II subunit RPB2 (UniProt P30876); experiment: other; affinity purification or IP with mass spectrometry; cross-linking mass spectrometry; other
[21] = molecular target: Actin, alpha skeletal muscle (UniProt P68133); experiment: cross-link between two proteins; cross-linking mass spectrometry; other

Chain of Bromodomain-containing protein 3 (Q15059 whole entry): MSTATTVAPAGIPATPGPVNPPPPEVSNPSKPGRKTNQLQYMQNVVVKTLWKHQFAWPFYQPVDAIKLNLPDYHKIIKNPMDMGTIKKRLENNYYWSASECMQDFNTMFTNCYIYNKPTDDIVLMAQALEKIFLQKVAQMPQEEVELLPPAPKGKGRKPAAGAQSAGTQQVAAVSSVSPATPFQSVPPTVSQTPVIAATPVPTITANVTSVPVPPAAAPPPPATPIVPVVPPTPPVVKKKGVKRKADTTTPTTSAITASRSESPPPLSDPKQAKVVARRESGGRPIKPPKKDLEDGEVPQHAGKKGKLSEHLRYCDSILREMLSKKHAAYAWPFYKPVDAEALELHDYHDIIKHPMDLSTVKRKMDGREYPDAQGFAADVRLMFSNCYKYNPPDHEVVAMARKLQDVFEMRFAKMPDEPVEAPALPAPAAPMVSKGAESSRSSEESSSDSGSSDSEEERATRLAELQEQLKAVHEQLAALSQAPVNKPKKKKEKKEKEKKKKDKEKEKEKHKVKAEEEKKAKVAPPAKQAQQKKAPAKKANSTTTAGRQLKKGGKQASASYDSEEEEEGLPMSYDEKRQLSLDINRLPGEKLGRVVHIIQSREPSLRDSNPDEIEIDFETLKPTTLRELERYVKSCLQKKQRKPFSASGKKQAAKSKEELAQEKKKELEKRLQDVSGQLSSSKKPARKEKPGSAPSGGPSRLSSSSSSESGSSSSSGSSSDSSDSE
Chain of Replication factor C subunit 5 (P40937 whole entry): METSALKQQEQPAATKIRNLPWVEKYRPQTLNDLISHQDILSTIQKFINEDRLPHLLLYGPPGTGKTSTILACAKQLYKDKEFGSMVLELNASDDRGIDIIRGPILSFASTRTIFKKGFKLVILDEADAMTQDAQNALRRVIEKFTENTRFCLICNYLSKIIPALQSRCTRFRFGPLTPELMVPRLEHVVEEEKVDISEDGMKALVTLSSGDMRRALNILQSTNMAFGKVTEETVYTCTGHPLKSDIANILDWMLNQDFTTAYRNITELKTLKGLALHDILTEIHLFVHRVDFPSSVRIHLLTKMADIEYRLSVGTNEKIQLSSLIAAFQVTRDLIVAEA
Chain of Replication factor C subunit 4, P35249 (P35249 whole entry): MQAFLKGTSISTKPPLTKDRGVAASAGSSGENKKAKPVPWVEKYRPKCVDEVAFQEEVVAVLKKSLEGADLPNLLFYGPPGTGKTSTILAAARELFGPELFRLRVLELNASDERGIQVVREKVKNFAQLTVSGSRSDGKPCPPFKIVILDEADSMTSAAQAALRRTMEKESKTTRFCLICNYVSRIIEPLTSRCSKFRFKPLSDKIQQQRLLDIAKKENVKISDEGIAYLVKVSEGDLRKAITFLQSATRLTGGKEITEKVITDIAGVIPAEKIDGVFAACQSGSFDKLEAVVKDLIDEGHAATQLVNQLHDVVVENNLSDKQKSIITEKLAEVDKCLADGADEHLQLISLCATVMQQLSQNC
Chain of Retinoblastoma-binding protein 5 (Q15291 whole entry): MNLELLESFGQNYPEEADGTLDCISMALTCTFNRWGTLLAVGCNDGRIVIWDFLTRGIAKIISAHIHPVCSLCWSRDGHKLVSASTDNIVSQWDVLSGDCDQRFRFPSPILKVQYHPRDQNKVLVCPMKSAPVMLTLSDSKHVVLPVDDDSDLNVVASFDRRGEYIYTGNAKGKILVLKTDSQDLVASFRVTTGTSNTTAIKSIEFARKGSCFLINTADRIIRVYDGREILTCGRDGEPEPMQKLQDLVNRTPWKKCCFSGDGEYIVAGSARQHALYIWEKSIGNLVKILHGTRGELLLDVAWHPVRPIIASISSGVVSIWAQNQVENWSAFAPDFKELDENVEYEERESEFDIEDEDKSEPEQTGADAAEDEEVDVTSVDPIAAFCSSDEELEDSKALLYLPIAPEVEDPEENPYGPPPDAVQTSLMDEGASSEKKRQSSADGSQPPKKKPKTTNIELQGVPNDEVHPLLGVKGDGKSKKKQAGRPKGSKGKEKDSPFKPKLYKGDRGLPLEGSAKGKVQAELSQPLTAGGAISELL

## Large ribosomal subunit protein uL1, P62906
[1]
  listed as a hit: yes

## Actin, cytoplasmic 1, P60709
[2]
  listed as a hit: yes

## Bromodomain-containing protein 4, O60885
[3]
  listed as a hit: yes

## DNA-directed RNA polymerase II subunit RPB4, O15514
[4]
  listed as a hit: yes
[5]
  listed as a hit: yes

## Non-histone chromosomal protein HMG-17, P05204
[6]
  listed as a hit: yes

## Large ribosomal subunit protein uL4, P36578
[7]
  listed as a hit: yes
[8]
  listed as a hit: yes
[9]
  listed as a hit: yes

## Large ribosomal subunit protein eL32, P62910
[10]
  listed as a hit: yes

## RNA polymerase-associated protein CTR9 homolog, Q6PD62
[11]
  listed as a hit: yes

## Parafibromin, Q6P1J9
[11]
  listed as a hit: yes

## Eukaryotic initiation factor 4A-III, P38919
[12]
  listed as a hit: yes

## Replication factor C subunit 4, P35249
[13]
  listed as a hit: yes

## Histone-lysine N-methyltransferase 2A, Q03164
[14]
  listed as a hit: yes

## Small ribosomal subunit protein uS17, P62280
[15]
  listed as a hit: yes

## Small ribosomal subunit protein uS10, P60866
[16]
  listed as a hit: yes

## Small ribosomal subunit protein eS19, P39019
[17]
  listed as a hit: yes

## Small ribosomal subunit protein uS7, P46782
[18]
  listed as a hit: yes

## Small ribosomal subunit protein eS1, P61247
[18]
  listed as a hit: yes

## DNA-directed RNA polymerase II subunit RPB1, P24928
[19]
  listed as a hit: yes
[20]
  listed as a hit: yes

## Actin, cytoplasmic 2, P63261
[21]
  listed as a hit: yes
